Measured values taken from ChEMBL document CHEMBL1961873, “Compounds: GSK PKIS; Assays: Nanosyn kinase panel” (2012).

Legend:
[1] = molecular target: Tyrosine-protein kinase Fyn (Homo sapiens) (UniProt P06241); conditions: at 1 µM
[2] = molecular target: Tyrosine-protein kinase HCK (Homo sapiens) (UniProt P08631); conditions: at 0.1 µM
[3] = molecular target: Tyrosine-protein kinase HCK (Homo sapiens) (UniProt P08631); conditions: at 1 µM
[4] = molecular target: Insulin-like growth factor 1 receptor (Homo sapiens) (UniProt P08069); conditions: at 0.1 µM
[5] = molecular target: Insulin-like growth factor 1 receptor (Homo sapiens) (UniProt P08069); conditions: at 1 µM
[6] = molecular target: Insulin receptor (Homo sapiens) (UniProt P06213); conditions: at 0.1 µM
[7] = molecular target: Insulin receptor (Homo sapiens) (UniProt P06213); conditions: at 1 µM
[8] = molecular target: Insulin receptor-related protein (Homo sapiens) (UniProt P14616); conditions: at 0.1 µM
[9] = molecular target: Insulin receptor-related protein (Homo sapiens) (UniProt P14616); conditions: at 1 µM
[10] = molecular target: T1, Tyrosine-protein kinase ITK/TSK (Homo sapiens) (UniProt Q08881); conditions: at 0.1 µM;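 further: mean percent inhibition of ITK from the GSK PKIS screen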
T1 sequence (whole entry): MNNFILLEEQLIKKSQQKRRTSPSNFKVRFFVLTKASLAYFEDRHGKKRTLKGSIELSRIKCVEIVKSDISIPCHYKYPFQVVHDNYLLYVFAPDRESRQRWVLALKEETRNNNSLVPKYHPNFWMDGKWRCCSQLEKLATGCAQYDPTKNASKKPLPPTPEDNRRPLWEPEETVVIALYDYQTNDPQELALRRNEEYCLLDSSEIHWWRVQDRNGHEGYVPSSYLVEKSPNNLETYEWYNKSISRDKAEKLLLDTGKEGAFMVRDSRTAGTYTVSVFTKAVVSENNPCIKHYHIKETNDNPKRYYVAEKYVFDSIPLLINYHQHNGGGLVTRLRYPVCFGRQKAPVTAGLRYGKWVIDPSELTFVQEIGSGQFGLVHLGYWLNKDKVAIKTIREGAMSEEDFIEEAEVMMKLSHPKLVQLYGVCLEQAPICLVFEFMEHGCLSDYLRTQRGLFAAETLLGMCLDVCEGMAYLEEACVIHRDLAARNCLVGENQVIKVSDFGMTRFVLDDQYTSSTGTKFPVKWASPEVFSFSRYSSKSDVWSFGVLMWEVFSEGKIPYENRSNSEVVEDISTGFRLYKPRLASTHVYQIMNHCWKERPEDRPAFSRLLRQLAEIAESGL

Chain of Tyrosine-protein kinase HCK (Homo sapiens) (P08631 2-526 limits assumed): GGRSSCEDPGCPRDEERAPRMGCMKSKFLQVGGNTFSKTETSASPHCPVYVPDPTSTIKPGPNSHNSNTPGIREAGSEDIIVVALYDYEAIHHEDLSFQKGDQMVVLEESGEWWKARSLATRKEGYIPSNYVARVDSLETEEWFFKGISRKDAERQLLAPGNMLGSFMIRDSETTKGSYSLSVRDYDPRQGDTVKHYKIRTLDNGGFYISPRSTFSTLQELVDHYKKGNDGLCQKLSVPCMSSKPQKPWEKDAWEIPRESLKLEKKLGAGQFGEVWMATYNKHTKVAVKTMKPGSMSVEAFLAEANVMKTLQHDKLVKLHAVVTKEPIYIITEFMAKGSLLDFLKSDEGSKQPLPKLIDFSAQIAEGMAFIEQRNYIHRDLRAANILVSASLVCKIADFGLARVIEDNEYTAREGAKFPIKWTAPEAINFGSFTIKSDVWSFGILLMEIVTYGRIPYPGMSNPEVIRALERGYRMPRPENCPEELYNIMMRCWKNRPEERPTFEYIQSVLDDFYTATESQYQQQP
Chain of Insulin receptor (Homo sapiens) (P06213 28-758 limits assumed): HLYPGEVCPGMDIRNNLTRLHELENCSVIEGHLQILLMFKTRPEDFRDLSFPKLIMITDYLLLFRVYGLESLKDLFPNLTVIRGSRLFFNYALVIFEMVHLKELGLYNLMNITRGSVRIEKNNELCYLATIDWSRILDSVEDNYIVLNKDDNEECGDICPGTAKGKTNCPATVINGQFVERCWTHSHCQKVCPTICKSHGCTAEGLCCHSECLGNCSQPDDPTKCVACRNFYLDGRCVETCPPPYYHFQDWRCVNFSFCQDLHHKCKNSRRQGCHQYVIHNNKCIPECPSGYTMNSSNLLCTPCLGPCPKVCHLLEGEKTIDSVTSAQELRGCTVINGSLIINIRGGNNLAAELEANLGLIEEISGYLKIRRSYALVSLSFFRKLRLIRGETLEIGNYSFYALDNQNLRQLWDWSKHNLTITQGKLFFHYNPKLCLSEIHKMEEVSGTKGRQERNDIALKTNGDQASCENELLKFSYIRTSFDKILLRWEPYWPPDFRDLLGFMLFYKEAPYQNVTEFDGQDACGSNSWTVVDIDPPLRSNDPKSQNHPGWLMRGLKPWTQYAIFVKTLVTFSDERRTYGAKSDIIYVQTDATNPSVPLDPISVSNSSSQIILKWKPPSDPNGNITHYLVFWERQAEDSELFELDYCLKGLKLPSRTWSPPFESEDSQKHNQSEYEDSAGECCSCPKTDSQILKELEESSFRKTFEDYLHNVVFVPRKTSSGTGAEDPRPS
Chain of Insulin receptor (Homo sapiens) (P06213 763-1382 limits assumed): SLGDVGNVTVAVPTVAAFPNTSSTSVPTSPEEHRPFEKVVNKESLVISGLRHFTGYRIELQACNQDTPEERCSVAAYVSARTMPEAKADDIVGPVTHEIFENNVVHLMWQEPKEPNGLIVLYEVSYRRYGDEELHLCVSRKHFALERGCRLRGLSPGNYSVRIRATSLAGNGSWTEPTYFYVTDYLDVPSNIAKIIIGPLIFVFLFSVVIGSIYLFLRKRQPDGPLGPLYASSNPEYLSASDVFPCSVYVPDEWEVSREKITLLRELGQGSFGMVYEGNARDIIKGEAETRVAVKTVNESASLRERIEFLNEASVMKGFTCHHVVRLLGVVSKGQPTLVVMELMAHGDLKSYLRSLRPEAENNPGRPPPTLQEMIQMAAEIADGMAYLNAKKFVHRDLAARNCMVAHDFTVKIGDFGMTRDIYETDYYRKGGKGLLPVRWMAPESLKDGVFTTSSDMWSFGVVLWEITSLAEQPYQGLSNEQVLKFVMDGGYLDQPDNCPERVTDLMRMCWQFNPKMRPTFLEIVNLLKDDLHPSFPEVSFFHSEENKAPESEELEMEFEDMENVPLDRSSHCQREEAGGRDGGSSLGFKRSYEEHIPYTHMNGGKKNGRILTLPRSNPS
Chain of Tyrosine-protein kinase Fyn (Homo sapiens) (P06241 2-537 limits assumed): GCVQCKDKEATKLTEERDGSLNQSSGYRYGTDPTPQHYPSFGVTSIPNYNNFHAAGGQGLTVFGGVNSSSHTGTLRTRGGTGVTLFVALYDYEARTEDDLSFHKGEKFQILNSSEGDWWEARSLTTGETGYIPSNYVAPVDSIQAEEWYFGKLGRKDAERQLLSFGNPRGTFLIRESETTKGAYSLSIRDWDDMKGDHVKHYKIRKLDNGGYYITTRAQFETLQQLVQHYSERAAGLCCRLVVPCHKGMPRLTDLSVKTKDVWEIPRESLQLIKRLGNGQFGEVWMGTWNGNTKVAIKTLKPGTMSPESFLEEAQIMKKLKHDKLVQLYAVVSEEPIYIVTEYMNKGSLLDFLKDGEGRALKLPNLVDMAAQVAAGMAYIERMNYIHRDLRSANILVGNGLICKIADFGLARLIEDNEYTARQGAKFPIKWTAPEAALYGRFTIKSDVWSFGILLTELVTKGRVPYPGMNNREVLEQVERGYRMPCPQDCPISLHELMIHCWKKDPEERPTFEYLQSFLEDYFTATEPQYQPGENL
Chain of Insulin-like growth factor 1 receptor (Homo sapiens) (P08069 31-736 limits assumed): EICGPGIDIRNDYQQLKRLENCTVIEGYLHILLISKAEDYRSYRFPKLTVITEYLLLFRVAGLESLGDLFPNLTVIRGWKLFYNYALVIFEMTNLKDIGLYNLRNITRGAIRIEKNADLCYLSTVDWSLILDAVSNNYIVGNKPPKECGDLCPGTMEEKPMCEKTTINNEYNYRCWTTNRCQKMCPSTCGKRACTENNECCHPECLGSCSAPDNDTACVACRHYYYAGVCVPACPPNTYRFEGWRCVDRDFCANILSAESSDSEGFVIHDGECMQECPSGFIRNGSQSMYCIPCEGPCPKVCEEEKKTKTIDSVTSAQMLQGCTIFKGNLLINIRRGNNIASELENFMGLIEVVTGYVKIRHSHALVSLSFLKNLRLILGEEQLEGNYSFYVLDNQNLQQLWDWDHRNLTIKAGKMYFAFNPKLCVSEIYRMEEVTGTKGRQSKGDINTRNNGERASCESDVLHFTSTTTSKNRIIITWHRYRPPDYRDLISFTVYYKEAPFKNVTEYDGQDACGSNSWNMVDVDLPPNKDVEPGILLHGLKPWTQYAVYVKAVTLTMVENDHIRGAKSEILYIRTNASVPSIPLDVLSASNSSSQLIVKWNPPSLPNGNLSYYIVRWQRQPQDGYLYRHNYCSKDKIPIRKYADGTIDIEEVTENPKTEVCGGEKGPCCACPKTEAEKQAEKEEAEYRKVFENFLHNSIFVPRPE
Chain of Insulin-like growth factor 1 receptor (Homo sapiens) (P08069 741-1367 limits assumed): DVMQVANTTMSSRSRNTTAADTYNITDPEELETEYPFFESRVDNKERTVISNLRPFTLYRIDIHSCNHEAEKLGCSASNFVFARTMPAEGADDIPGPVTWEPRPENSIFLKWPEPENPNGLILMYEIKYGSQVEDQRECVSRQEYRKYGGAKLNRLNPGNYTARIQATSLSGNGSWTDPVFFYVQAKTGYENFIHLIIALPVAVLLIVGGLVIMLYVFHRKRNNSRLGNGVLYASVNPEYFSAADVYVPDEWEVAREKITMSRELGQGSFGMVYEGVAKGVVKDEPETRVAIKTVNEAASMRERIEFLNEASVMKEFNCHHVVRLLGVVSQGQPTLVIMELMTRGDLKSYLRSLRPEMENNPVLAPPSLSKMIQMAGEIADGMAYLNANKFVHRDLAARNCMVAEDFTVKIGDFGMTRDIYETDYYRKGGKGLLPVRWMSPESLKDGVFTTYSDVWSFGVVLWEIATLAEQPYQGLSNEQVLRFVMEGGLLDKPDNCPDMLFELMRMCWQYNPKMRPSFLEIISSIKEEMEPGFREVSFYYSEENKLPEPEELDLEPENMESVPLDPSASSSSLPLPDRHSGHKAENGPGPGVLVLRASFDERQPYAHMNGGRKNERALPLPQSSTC
Chain of Insulin receptor-related protein (Homo sapiens) (P14616 27-742 limits assumed): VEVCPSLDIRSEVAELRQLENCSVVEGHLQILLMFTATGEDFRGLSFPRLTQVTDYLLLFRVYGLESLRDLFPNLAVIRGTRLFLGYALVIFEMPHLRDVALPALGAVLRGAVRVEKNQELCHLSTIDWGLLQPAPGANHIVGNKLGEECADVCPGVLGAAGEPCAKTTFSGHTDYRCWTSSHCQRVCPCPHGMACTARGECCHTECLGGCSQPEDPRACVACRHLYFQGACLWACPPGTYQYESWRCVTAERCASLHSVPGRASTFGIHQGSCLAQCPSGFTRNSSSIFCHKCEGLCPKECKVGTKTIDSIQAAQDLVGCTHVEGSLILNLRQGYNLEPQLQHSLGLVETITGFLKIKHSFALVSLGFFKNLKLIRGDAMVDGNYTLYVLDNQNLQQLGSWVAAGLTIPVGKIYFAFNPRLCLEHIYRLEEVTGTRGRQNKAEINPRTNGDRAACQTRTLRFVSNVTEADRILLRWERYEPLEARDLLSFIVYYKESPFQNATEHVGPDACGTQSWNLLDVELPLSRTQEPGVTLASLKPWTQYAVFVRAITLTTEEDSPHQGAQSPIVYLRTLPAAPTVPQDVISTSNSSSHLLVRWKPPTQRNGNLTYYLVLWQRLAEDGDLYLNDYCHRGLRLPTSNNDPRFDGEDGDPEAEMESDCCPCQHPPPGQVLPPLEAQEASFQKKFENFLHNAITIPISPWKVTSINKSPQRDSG
Chain of Insulin receptor-related protein (Homo sapiens) (P14616 747-1297 limits assumed): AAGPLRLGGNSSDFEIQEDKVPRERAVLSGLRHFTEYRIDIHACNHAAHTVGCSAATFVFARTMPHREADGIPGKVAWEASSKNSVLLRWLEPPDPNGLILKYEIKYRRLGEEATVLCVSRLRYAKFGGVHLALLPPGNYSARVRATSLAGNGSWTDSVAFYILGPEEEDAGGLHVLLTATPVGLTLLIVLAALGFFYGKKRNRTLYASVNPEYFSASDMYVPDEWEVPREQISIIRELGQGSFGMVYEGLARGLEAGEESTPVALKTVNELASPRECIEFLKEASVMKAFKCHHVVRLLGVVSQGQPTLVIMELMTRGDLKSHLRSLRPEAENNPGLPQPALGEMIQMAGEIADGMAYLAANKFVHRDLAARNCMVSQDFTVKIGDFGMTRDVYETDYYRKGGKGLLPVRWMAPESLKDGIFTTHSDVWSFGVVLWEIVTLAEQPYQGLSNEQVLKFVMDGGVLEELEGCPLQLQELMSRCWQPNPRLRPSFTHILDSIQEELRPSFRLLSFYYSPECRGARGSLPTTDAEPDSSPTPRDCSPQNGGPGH

Row | SMILES | inhibition [1] | inhibition [2] | inhibition [3] | inhibition [4] | inhibition [5] | inhibition [6] | inhibition [7] | inhibition [8] | inhibition [9] | inhibition [10]
1 | CCNC(=O)O[C@H]1CN[C@H](C#Cc2cc3ncnc(Nc4ccc(OCc5cccc(F)c5)c(Cl)c4)c3s2)C1 | 1.8% | 5.66% | 5.6% | 3.27% | 2.91% | 0.78% | 6.61% | 0.8% | 1.47% | 1.32%
2 | CN(C)CCOc1ccc(-c2nc(-c3ccncc3)c(-c3ccc4c(c3)CC/C4=N\O)[nH]2)cc1 | 8.51% | 3.04% | 8.01% | 4.59% | 3.85% | 5.62% | 2.19% | 6.12% | 3.86% | 0.77%
3 | N#Cc1c(NC(=O)c2ccc(F)cc2)sc2c1CCCC2 | 3.42% | 1.68% | 3.88% | 0.23% | -0.52% | 3.54% | 2.79% | -2.15% | -0.16% | 0.64%
4 | CNC(=O)c1cccc(C#Cc2cncnc2Nc2ccc(OCc3cccc(F)c3)c(Cl)c2)c1 | 5.06% | 2.16% | 2.54% | -0.34% | -0.55% | -2.02% | -0.61% | 0.75% | 0.96% | -0.18%
5 | Clc1ccc(-c2nn3ncccc3c2-c2ccnc(Nc3ccccc3)n2)cc1 | 43.5% | 7.64% | 34.1% | 3.71% | 5.4% | 2.64% | 4.44% | 0.65% | 0.7% | 1.38%
6 | NS(=O)(=O)c1ccc(Nc2ncc(-c3ccccc3)o2)cc1 | 5.41% | 4.43% | 10.7% | 3.39% | 3.81% | 2.2% | 4.14% | 3.04% | 1.16% | 1.19%
7 | CCCN1CCC(c2ccc(Nc3nc(Nc4cc(F)ccc4C(N)=O)c4cc[nH]c4n3)c(OC)c2)CC1 | 25.1% | 5.95% | 11.5% | 91.8% | 93.6% | 97.5% | 97.3% | 93.3% | 97.2% | 1.62%
8 | c1cc(-c2cnn3nc(N4CCOCC4)ccc23)nc(NC2CC2)n1 | 4.87% | 7.14% | 11.7% | 4.81% | 5% | 4.73% | 8.56% | 2.65% | 1.15% | 1.06%
9 | Nc1nc(-c2cccc(Cl)c2)c(-c2ccc3ncccc3n2)s1 | 5.51% | 3.98% | 9.71% | 3.52% | 2.56% | 6.92% | 7.08% | 1.7% | 4.52% | 1.66%
10 | NS(=O)(=O)c1ccc(N/N=C2\C(=O)Nc3ccc4ncccc4c32)cc1 | 30.1% | 13.6% | 73.5% | 1.63% | 13.7% | 5.75% | 27.8% | -0.5% | 1.85% | 2.75%
11 | CCn1cc(-c2ccnc3[nH]ccc23)c(-c2cccc(NC(=O)Nc3ccc(OCc4ccccc4)cc3)c2)n1 | 1.64% | 0.36% | 2.34% | -3.42% | 0.41% | 2.08% | 3.81% | -1.45% | -1.26% | -0.92%
12 | CC(=O)Nc1cccc(C#Cc2cncnc2Nc2ccc(OCc3cccc(F)c3)c(Cl)c2)c1 | 5.51% | 5.81% | 9.29% | 1.84% | 2.53% | 3.44% | 1.06% | 2.25% | 1.77% | 1.8%
13 | CCn1c(-c2nonc2N)nc2c(C#CC(C)(C)O)nc(OC[C@H](N)c3ccccc3)cc21 | 4.61% | 2.17% | 9.34% | 6.38% | 2.6% | 7.87% | 1.38% | 0.82% | 2.71% | 2.08%
14 | [O-][S+]1CCN(Cc2ccc(-c3ccc4ncnc(Nc5ccc(OCc6cccc(F)c6)c(Cl)c5)c4c3)o2)CC1 | 6% | 6.09% | 9.6% | 3.08% | 5.73% | 5.28% | 4.61% | 2.99% | 3.54% | 1.07%
15 | COC(=O)c1sc(-n2cnc3cc(OC)c(OC)cc32)cc1OCc1ccccc1C(F)(F)F | 56.3% | 9.79% | 28.1% | 0.42% | 0.25% | 5.09% | 5.96% | 1.78% | -0.14% | 1.1%
16 | CS(=O)(=O)CCNCc1ccc(-c2ccc3ncnc(Nc4ccc(OCc5ccccc5)c(C(F)(F)F)c4)c3c2)o1 | 4.69% | 4.59% | 5.75% | -0.48% | -0.18% | 0.37% | 2.62% | 2.84% | 2.56% | 0.4%
17 | CNC(=O)c1cncc(/C=C/c2ccccc2Cl)c1 | 6.88% | 1.18% | 11.3% | 6.84% | 5.76% | -1.75% | -1.65% | -0.5% | -1.16% | 1.6%
18 | COc1cccc(-c2c[nH]c3c(N/N=C/c4ccncc4)ncnc23)c1 | 58.7% | 12.8% | 51.8% | 0.05% | 2.22% | 1.17% | 3.79% | 3.25% | 2.79% | 1.15%
19 | CCCN(CCS(C)(=O)=O)Cc1ccc(-c2ccc3ncnc(Nc4ccc(OCc5cccc(F)c5)c(Cl)c4)c3c2)o1 | 2.14% | 4.4% | 8.65% | 0.58% | 1.93% | 5.38% | 5.24% | 0.9% | 1.54% | 0.49%

Row | SMILES | inhibition [1] | inhibition [2] | inhibition [3] | inhibition [4] | inhibition [5] | inhibition [6] | inhibition [7] | inhibition [8] | inhibition [9] | inhibition [10]
20 | COc1ccc2[nH]c3c4[nH]c5ccc(OC)cc5c4c4c(c3c2c1)C(=O)NC4=O | 19% | 20.1% | 75.6% | 5.28% | 4.22% | 6.91% | 10.3% | 3.27% | 6.93% | 1.85%
21 | CCn1c(-c2nonc2N)nc2c(C#CC(C)(C)O)ncc(OC3CCNCC3)c21 | 5.91% | 3.4% | 7.03% | 1.97% | 2.36% | 1.46% | 3.32% | 1.16% | 2.07% | 1.99%
22 | COc1cc2ncn(-c3cc(OCc4ccccc4C(F)(F)F)c(C(=O)N(C)C)s3)c2cc1OC | 8.11% | 2.13% | 10.1% | 1.61% | -0.15% | 2.79% | 1.7% | -2.24% | -0.76% | 0.81%
23 | O=C(O[C@H]1CN[C@H](C#Cc2cc3ncnc(Nc4ccc(Cc5ccccc5)cc4)c3s2)C1)N1CCOCC1 | 5.81% | 1.46% | 6.92% | -3.02% | -1.17% | -0.74% | -2.74% | 0.8% | 1.05% | -0.73%
24 | CS(=O)(=O)CCNCc1coc(-c2ccc3ncnc(Nc4ccc(OCc5ccccc5)cc4)c3c2)c1 | 12.2% | 4.78% | 9.64% | 0.62% | 2.16% | 3.09% | 2.56% | -0.04% | 3.03% | 0.65%
25 | O=C(Nc1n[nH]c2cc(-c3ccc(F)cc3)ccc12)C1CC1 | 3.69% | 5.36% | 8.36% | 4.19% | 0.88% | 3.21% | 5.18% | 1.75% | 1.45% | 1.07%
26 | Fc1ccc(-c2nn3ccccc3c2-c2ccncc2)cc1 | 1.04% | 1.96% | 5.95% | 0.6% | 0.31% | 1.92% | 4.03% | -0.72% | 0.71% | 1.1%
27 | COc1ccc(-c2cc3c(N)ncnc3o2)cc1 | 3.42% | -0.32% | 7.05% | -3.63% | -0.91% | -0.41% | 2.44% | -2.87% | -2.2% | -0.48%
28 | Cc1cccc2c1NC(=O)/C2=N\Nc1ccc(S(N)(=O)=O)cc1 | 1.92% | 4.11% | 6.57% | 1.39% | 2.37% | 2.44% | 2.27% | 6.42% | 0.05% | 1.75%
29 | Nc1nc(-c2ccc(F)cc2)c(-c2ccc3ncccc3n2)s1 | 12.4% | 5.89% | 17.5% | 4.9% | 24.4% | 6.61% | 43.3% | 2.47% | 1.87% | 2.58%
30 | Fc1ccc(-c2cc(-c3c[nH]nc3-c3ccccn3)ccn2)cc1 | 5% | 5.58% | 6.04% | 0.26% | 1.04% | 6.47% | 5.34% | 2.45% | 2.16% | 0.99%
31 | COc1ccc(-c2nn3ncccc3c2-c2ccnc(Nc3ccc4c(c3)OCCO4)n2)cc1 | 36.6% | 13.4% | 46% | -3.1% | 7.28% | 1.21% | 24.1% | 0.02% | 3.24% | -1.45%
32 | COc1ccc(-c2oc3ncnc(N)c3c2-c2ccc(NC(=O)Nc3cc(C(F)(F)F)ccc3F)cc2)cc1 | 52.1% | 31% | 86.1% | 4.58% | 7.94% | 4.98% | 27.2% | 1.97% | 6.8% | 5.01%
33 | Cc1cccc(Nc2ncc(-c3ccccc3)o2)c1 | 8.62% | 4.6% | 10.2% | 4.44% | 1.6% | 3.27% | 2.89% | 2.57% | 1.2% | 2.38%
34 | COc1cccc(-n2ncc3c(N/N=C/c4ccc(F)cc4)ncnc32)c1 | 31.1% | 6.41% | 17.5% | 2.52% | 3.62% | -0.02% | 2.69% | 2.92% | 2.32% | 1.34%
35 | Cc1ccc(O)cc1Nc1ccnc2cc(-c3ccccn3)ccc12 | 88.5% | 70.9% | 87.9% | 5.77% | 4.82% | 5.4% | 5.51% | 5.36% | 3.66% | 1.62%
36 | COc1cc2c(cc1Nc1nc(Nc3ccsc3C(N)=O)c3cc[nH]c3n1)N(C(=O)CN(C)C)CCC2(C)C | 1.15% | 6.46% | 12.9% | 98.1% | 97.1% | 98.7% | 98% | 98% | 97.9% | 1.74%
37 | Cc1ccc2c(-c3ccnc(Nc4ccccc4)n3)c(-c3ccc(F)cc3)nn2n1 | 68.9% | 11.9% | 43.9% | 1.92% | 5.18% | 1.31% | 7.57% | 4.42% | 2.61% | 1.54%
38 | Fc1ccc(-c2nn3ncccc3c2-c2ccnc(Nc3ccc4c(c3)OCCO4)n2)cc1 | 88% | 26.3% | 71.5% | 8.14% | 3.49% | 7.04% | 18.3% | 2.61% | 1.61% | 1.51%
